Test results published in PubChem BioAssay (Tox21).
Results filed as inconclusive are left out. The source made the active and inactive calls. Calls follow the shape of the dose curve; as a rule, active = well fitted activation curve with a large enough effect in the signal ratio in the repeat runs, with a control signal flat (not every such curve was filed as active); inconclusive = weak or mixed curves; inactive = flat fitted curve, though single readings scatter; the % refers to the signal ratio.

Assay: qHTS assay for small molecule activators of the heat shock response signaling pathway (AID 743210)
Conditions: HeLa HSE-bla reporter, beta-lactamase ratio, 5 h; series mostly up to 62.6 µM; activation: at the top concentration
Description: U.S. Tox21 Program National Center for Advancing Translational Sciences [NCATS] NIH Chemical Genomics Center [NCGC] U.S. Environmental Protection Agency [EPA] National Institutes of Environmental Health Sciences [NIEHS] National Toxicology Program [NTP] U.S. Food and Drug Administration [FDA] Tox21 Assay Overview: Various chemicals, environmental and physiological stress conditions may lead to the activation of heat shock response/ unfolded protein response (HSR/UPR). There are three heat shock transcription factors (HSFs) (HSF-1, -2, and -4) mediating transcriptional regulation of the human HSR. To identify the compounds that activate HSR signaling, HSE-bla HeLa cell line (Invitrogen, Carlsbad, CA, USA) containing a beta-lactamase reporter gene under the control of the heat shock response elements was used to screen the Tox21 10K compound library.
Tox21 Assay Protocol Summary: The CellSensor HSE-bla HeLa cells (Invitrogen, Carlsbad, CA, USA) were dispensed at 1500 cells/6uL/well into 1536-well black wall/clear bottom plates using a Multidrop combi (Thermo Fisher Scientific, Waltham, MA) dispenser. After the assay plates were incubated at 37 C and 5% CO2 overnight, 23 nL of compounds dissolved in DMSO, positive controls or DMSO only was transferred to the assay plate by a Pintool station (Kalypsys, San Diego, CA). The plates were incubated at 37 C for 5 h. After 1 uL of LiveBLAzerTM B/G FRET substrate was added using a Flying Reagent Dispenser (Beckman Coulter, Indianapolis, IN, USA), the plates were incubated at room temperature for 2.5 h, and fluorescence intensity was measured by an Envision plate reader (PerkinElmer, Shelton, CT).
% is scaled to controls: 0 for no effect and ±100 for the full control effect.

SMILES	activation
CC(C)C(=O)OCC(C)(C)C(O)C(C)C (stereo not given)	0.0928% [at 81.1 µM] (inactive)
CC(=O)OC(C)OC(C)=O	-0.397% [at 81.1 µM] (inactive)
NC/C=C/C(=O)O	-0.531% (inactive)
CC1(C)S[C@@H]2[C@H](NC(=O)C(C(=O)O)c3ccccc3)C(=O)N2[C@H]1C(=O)O (stereo not given in full)	1.92% (inactive)
CC(C)CC(=O)OCc1ccccc1	-1.62% (inactive)
O=C1CCCCCCCCCCC(=O)OCCO1	-0.0572% (inactive)
CCCOc1ccc2c(c1)CC[C@@H]1[C@@H]2CC[C@]2(C)C(OC)CC[C@@H]12 (stereo not given in full)	-0.816% (inactive)
CCN(CC)C(=O)N(CC)CC	0.0852% (inactive)
O=Cc1ccc(F)c(Br)c1	0.0572% (inactive)
CC(=O)OC1C2(C)CCC(C2)C1(C)C (stereo not given)	0.498% (inactive)
CCCCN1C[C@H](O)[C@@H](O)[C@H](O)[C@H]1CO	1.57% (inactive)
CC1=C(CC(=O)O)c2cc(F)ccc2/C1=C\c1ccc(S(C)(=O)=O)cc1	-0.225% (inactive)
CN(C)CC[C@@H](c1ccc(Cl)cc1)c1ccccn1	-1.43% (inactive)
Oc1ccccc1C=NCc1ccccc1	0.289% (inactive)
OCc1ccccc1O	-1.54% (inactive)
CC(C)(C)C1CCCCC1=O (stereo not given)	-0.257% (inactive)
COC(=O)N[C@H](C(=O)N[C@@H](Cc1ccccc1)[C@@H](O)CN(Cc1ccc(-c2ccccn2)cc1)NC(=O)[C@@H](NC(=O)OC)C(C)(C)C)C(C)(C)C	-0.936% (inactive)
O=C(O)[C@@H](O)[C@H](O)[C@H](O)[C@@H](O)C(=O)O	-0.9% (inactive)
O=C(O)c1cccc(Cl)c1Cl	0.571% (inactive)
CCCCCCOc1ccc(N)cc1	-0.207% (inactive)

SMILES	activation
CCCCCCCCCC#N	0.0992% (inactive)
CN1[C@@H]2CC[C@H]1CC(OC(=O)c1c[nH]c3ccccc13)C2 (stereo not given in full)	-1.4% (inactive)
Cc1nnc(SCC2=C(C(=O)O)N3C(=O)[C@@H](NC(=O)Cn4cnnn4)[C@H]3SC2)s1	0.899% (inactive)
CN1CCC[C@@H]1Cc1c[nH]c2ccc(CCS(=O)(=O)c3ccccc3)cc12	-0.679% (inactive)
C[C@@H]1CN(c2c(F)c(N)c3c(=O)c(C(=O)O)cn(C4CC4)c3c2F)C[C@H](C)N1	-0.2% [at 29.1 µM] (inactive)
CC(C)(CO)[C@@H](O)C(=O)NCCC(=O)O	-1.86% [at 81.1 µM] (inactive)
Cc1cc(S(=O)(=O)O)c(N)cc1Cl	-0.0496% [at 81.1 µM] (inactive)
CC(C)NCC(O)COc1ccc(CCOCC2CC2)cc1 (stereo not given)	-0.543% (inactive)
CC(C)Nc1nc(N)nc(Cl)n1	-0.276% (inactive)
CC(=O)N(CC(O)CN(C(C)=O)c1c(I)c(C(=O)NCC(O)CO)c(I)c(C(=O)NCC(O)CO)c1I)c1c(I)c(C(=O)NCC(O)CO)c(I)c(C(=O)NCC(O)CO)c1I (stereo not given)	0.575% (inactive)
COc1nc(C)nc(NC(=O)NS(=O)(=O)c2ccccc2OCCCl)n1	-0.471% (inactive)
OCc1c2ccccc2cc2ccccc12	1.33% [at 81.1 µM] (inactive)
Cc1ccc([N+](=O)[O-])cc1Cl	-0.413% [at 81.1 µM] (inactive)
O=CCCc1ccccc1	-2.17% (inactive)
Cc1cccc(C)c1NC(=O)CN1CCCCCC1	-0.282% (inactive)
COc1ccccc1N1CCN(CCCNc2cc(=O)n(C)c(=O)n2C)CC1	-0.66% (inactive)
CCCc1c2oc(C(=O)O)cc(=O)c2cc2c(=O)cc(C(=O)O)n(CC)c12	1.44% (inactive)
CCc1cc2cc(OC)c(OC)cc2c(Cc2ccccc2)n1	-0.356% (inactive)
COC(=O)C(C)O (stereo not given)	-0.006% [at 81.1 µM] (inactive)
CCC(=O)Nc1ccc(O)cc1	0.105% (inactive)
